Where “and” joins values, the source holds several entries; their conditions need not be identical. Identical values can stand only once. Hit rate of the full screen: of about 16,000 compounds, about 2,600 (16%) were called active. Not shown: some 20% with an inconclusive outcome. The full list was thinned out, with actives kept by preference. A number with no mark means an inactive call. Calls come from the whole dose curve; as a rule, active = well fitted curve in the direction sought with a large enough effect; inconclusive = small, poorly fitted or top-dose-only effect, or effect the other way; inactive = no such curve, though single readings can be large or run the other way.
These compounds were tested against Cytochrome P450 2D6 (Homo sapiens) (UniProt P10635) (assay: Cytochrome panel assay with activity outcomes). Conditions: recombinant CYP, pro-luciferin dealkylation, luminescence, p450-cyp2d6; series mostly up to 57.1 µM; activity, negative = inhibition: at the top concentration.
Experimental: The P450 gene superfamily is involved in the metabolism and clearance of xenobiotics. This assay used various human CYP P450 isozymes to measure the dealkylation of various pro-luciferin substrates to luciferin. The luciferin is then measured by luminescence after the addition of a luciferase detection reagent. Pro-luciferin substrate concentration in the assay was equal to its KM for its CYP P450 isozyme. Inhibitors and some substrates limit the production of luciferin, and decrease measured luminescence.
NCGC Assay Protocol Summary:
1, Reagent, 2 uL, Isozyme and Pro-Luciferin
2, Library compounds, 23 nl, 40 uM to 0.24 nM dilution series
3, Controls, 23 nl, Isozyme specific inhibitor
4, Reagent, 2 uL, NADPH regeneration solution
5, Incubation time, 60 min, Isozyme specific temperature
6, Reagent, 4ul, Detection reagent
7, Incubation time, 20 min, Isozyme specific temperature
8, Detection, 1 sec, ViewLux luminescent read
The luciferase-based P450-GloTM Screening Systems were obtained from Promega (Madison, WI) for CYP 1A2 (V9770), CYP 2C9 (V9790), CYP2 C19 (V9880), CYP 2D6 (V9890), and CYP 3A4 Luciferin-PPXE (V9910) and were adapted for 1,536-well microplates and an automated protocol. The control compounds furafylline for 1A2 (F124), sulfaphenazole for CYP 2C9 (S0758), ketoconazole for CYP 2C19 (K1003), quinidine for 2D6 (Q3625), and ketoconazole for 3A4 (K1003) were purchased from Sigma Aldrich (St. Louis, MO). Recombinant P450 enzymes were obtained from baculovirus constructs expressed in insect cells (BD/Gentest).
Medium-binding white solid Kalypsys plates used. Mixtures kept on ice. 1A2: 10 nM 1A2, 100 uM Luc-ME, 100 mM KPO4; 2C9: 10 nM 2C9, 100 uM Luc-H, 25 mM KPO4; 2C19: 5 nM 2C19, 10 uM Luc-H EGE, 50 mM KPO4; 2D6: 5 nM 2D6, 30 uM Luc-ME EGE, 100 mM KPO4; 3A4: 10 nM, 25 uM Luc-PPXE. All amounts are reflected in their final concentration, working concentration is 2x.
NADPH regeneration solution: 1.3 mM NADP+, 3.3 mM glucose-6-phosphate, 3.3 mM MgCl2, 0.4 U/mL glucose-6-phosphate dehydrogenase for all isozymes, 200 mM KPO4 for 3A4. Mixture prepared at RT but kept on ice during automated run.
RT incubation in auxilliary plate hotel for 1A2, 2D6, and 3A4; 37C for 2C9 and 2C19.
Keywords: P450, CYP1A2, CYP2C19, CYP2C9, CYP2D6, CYP3A4, Luciferase, MLSMR, MLSCN, NIH Roadmap, qHTS, NCGC
% is set by controls: 0 for no effect and ±100 for the full control effect.

Chain of Cytochrome P450 2D6 (Homo sapiens) (P10635 whole entry, looked up): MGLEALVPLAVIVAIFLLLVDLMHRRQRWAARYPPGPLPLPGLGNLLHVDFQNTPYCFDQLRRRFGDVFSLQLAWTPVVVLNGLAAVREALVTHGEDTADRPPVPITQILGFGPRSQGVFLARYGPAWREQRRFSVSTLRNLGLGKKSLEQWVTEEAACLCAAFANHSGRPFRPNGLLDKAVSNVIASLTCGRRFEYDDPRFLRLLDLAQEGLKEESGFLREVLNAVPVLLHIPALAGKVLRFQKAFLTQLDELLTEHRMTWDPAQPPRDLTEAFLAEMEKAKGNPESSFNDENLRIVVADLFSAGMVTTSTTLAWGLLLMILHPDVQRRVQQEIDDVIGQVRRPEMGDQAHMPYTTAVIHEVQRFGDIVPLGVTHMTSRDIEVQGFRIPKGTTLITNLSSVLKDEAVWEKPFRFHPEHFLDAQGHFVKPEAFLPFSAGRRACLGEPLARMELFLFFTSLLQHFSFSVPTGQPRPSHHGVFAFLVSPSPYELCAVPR

SMILES | AC50 | activity, negative = inhibition
O=C(Nc1ccc(Cl)cc1C(=O)c1ccccc1Cl)c1ccco1 | – | 18.6%
Cc1cc(C)nc(NC2=NCCS2)n1 | – | 1.02%
C[C@H](CC(C#N)(c1ccccc1)c1ccccc1)N1CCCCC1 | 2.51 µM (active) | –
CC(C)N[C@@H](C)Cc1ccc(I)cc1 | 0.1 µM (active) | –
CC(=O)[C@@H]1CC[C@@H]2[C@@H]3CCC4=CC(=O)CC[C@@]4(C)[C@H]3CC[C@]21C | – | -11.4% [at 25.6 µM]
O=C(c1ccccc1F)c1cn(CC(=O)N2CCOCC2)c2ccccc12 | – | -6.53%
N[C@H](Cc1c[nH]c2ccccc12)P(=O)(O)O | – | -0.254% [at 11.4 µM]
CCC(=Nc1cc(OC)ccc1OC)c1c(O)[nH]c(=O)[nH]c1=O | – | -20%
N[C@@H](Cc1ccccc1)P(=O)(O)O | – | -3.26% [at 11.4 µM]
Clc1cncc(N2CCNCC2)n1 | – | -5.59%
O=C(COc1ccc2ccccc2c1)N1CCN(CC2CC3C=CC2C3)CC1 (centres undefined) | 5.01 µM (active) | –
OC(Cn1c2ccccc2c2ccccc21)C[n+]1ccccc1 (centres undefined) | 0.0126 µM (active) | –
CC1(C)CCC2=C(O1)c1ccccc1C(=O)C2=O | 15.8 µM (active) | –
CCCN(CCC)C(=O)Cc1c(-c2ccc(Cl)cc2)nc2c(Cl)cc(Cl)cn12 | – | 2.68%
O=C(O)Cc1ccc([N+](=O)[O-])cc1[N+](=O)[O-] | – | 5.45% [at 11.4 µM]
O=C1C=C2C=C[C@H]3C[C@@]2(O1)[C@H]1CCCCN31 | – | 1.85% [at 25.6 µM]
CN(C)C(=O)Oc1ccc[n+](C)c1 | – | 11.3%
CN1C2C=C3C(C#N)=C(N)C(C#N)(C#N)[C@H](c4c(F)cccc4F)[C@H]3C1CC2 (some centres undefined) | – | -27.7%
O=C(Nc1ccc(Cl)cc1C(=O)c1ccccc1)c1ccco1 | – | -13.7%
COc1ccccc1CC1C(=O)C2CCN1CC2 (centres undefined) | 11.2 µM (active) | –
OC1(c2ccc(F)cc2)CCNC1 (centres undefined) | – | -4.2%
N[C@@H](CCCCP(=O)(O)O)C(=O)O | – | 4.27%

SMILES | AC50 | activity, negative = inhibition
O=C(Cc1ccc(Cl)c(Cl)c1)N1CCCC[C@H]1CN1CCCC1 | 7.94 µM (active) and 2.51 µM (active) | –
O=C1NC(=O)N(CCNc2ncc(C(F)(F)F)cc2Cl)C(=O)C1/C=N/OCc1c(F)cccc1Cl (centres undefined) | – | -4.63%
O=c1[nH]c(=O)n(CCc2ccc(F)cc2)c(O)c1C=NCCCN1CCOCC1 | – | -11.6%
Fc1ccc(CCNCc2ccc(Cl)c(Cl)c2)cc1 | 0.398 µM (active) | –
CN1C2CCC1/C(=C\c1ccccc1)C(=O)/C2=C\c1ccccc1 | 0.158 µM (active) | –
CC(=O)Nc1ccccc1C(=O)OCC(=O)c1ccc2ccccc2c1 | – | 29.5%
COC(=O)C(O)(c1c(C)[nH]c2ccccc12)C(F)(F)F (centres undefined) | – | -14.7%
O=C(Oc1ccccc1)N1CCC2(CC1)CN(Cc1ccncc1)C2 | – | -16.1%
Cc1nc2ccccc2c(=O)n1-n1cnnc1 | inactive | –
CN(C(=O)Cc1ccc(Cl)c(Cl)c1)[C@@H](CN1CCCC1)c1cccc(OCC(=O)O)c1 | – | 0.96%
CN1[C@@H]2CC[C@H]1CC(OC(=O)c1cc(Cl)cc(Cl)c1)C2 (some centres undefined) | 0.00794 µM (active) | –
CCN(CC)C(=O)N[C@@H]1C[C@H]2c3cccc4[nH]cc(c34)C[C@@H]2N(C)C1 | 15.8 nM (active) and 10 nM (active) | –
CC(C)[C@@]1(NC(=O)[C@@H]2C[C@H]3c4cccc5[nH]cc(c45)C[C@@H]3N(C)C2)O[C@]2(O)[C@H]3CCCN3C(=O)[C@H](Cc3ccccc3)N2C1=O | – | -17.6% [at 25.6 µM]
Oc1cccc2cccnc12 | – | 8.63% [at 11.4 µM]
COc1ccc(NC(=O)N2CC[C@@]3(CCCN(C(=O)Oc4ccccc4)C3)C2)cc1 | 6.31 µM (active) | –
NC(N)=Nc1ccc2[nH]c3c(c2c1)C[C@]1(O)[C@@H]2Cc4ccc(O)c5c4[C@]1(CCN2CC1CC1)[C@@H]3O5 | – | 8.91%
COC(=O)c1c(C)ccc2c(O)c3c(cc12)C(=O)c1c2c(cc(O)c1C3=O)[C@@]1(C)O[C@@](C)(O2)[C@@H](O)[C@H](N(C)C)[C@H]1O | – | -17.5% [at 11.4 µM]
N[C@H](Cc1ccc2oc3cc(=O)c4ccccc4c-3nc2c1)C(=O)O | – | -14.6% [at 11.4 µM]
NC(=NCCc1ccc(I)cc1)SCCCc1cnc[nH]1 | – | 9.29%
O=C(Oc1ccccc1)N1CCC2(CC1)CN(C(c1ccccc1)c1ccccc1)C2 | 7.94 µM (active) | –
O=C(O)CNC(=O)[C@@H](CS)Cc1ccccc1 | – | 8.35%
CCC1=C(C[C@H]2NCCc3cc(OC)c(OC)cc32)C[C@H]2c3ccccc3CCN2C1 | 0.316 µM (active) | –

From PubChem BioAssay AID1851 (National Center for Advancing Translational Sciences (NCATS), 2009)
